Experimental data as given in PubChem BioAssay.
The source made the active and inactive calls.

How the values were obtained:
[1] = system: PRMT1 (protein arginine N-methyltransferase 1); test: small molecules binding arginine methyltransferase PRMT1 – biochemical, small-molecule microarray, 635 nm fluorescence, primary screen (AID 1088); conditions: higher = more signal;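 further: binding of Prmt1 protein to compounds spotted on small-molecule microarray slides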
[2] = growth effects on S. cerevisiae YJM789 – YJM789 clinical isolate, OD600, 24 h, basal, primary screen (AID 1089); conditions: higher = more signal, called active from +8 up or from −8 down;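 further: growth of clinical yeast isolate S. cerevisiae YJM 789 seeded 1000 cells per well; test concentration not given here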
[3] = S. pombe growth modifiers, basal conditions – strain 972, OD600, 24 h, no modulator, primary screen (AID 1090);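 further: basal condition with compound alone and no growth modifier present; test concentration not given here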; conditions: S. pombe 972 growth, higher = more signal, called active from +8 up or from −8 down
[4] = budding yeast growth modifiers under rapamycin – strain BY4716, OD600, 96 h, primary screen (AID 1091); further: test concentration not given here; conditions: S. cerevisiae BY4716 + rapamycin, higher = more signal, called active from +8 up or from −8 down
[5] = biological target: Torsin-1A-interacting protein 2 (Homo sapiens) (UniProt Q8NFQ8); test: small molecules binding lysate-expressed LULL1 – cell lysate, human LULL1 lysate, 635/667 nm fluorescence, primary screen (AID 1092); conditions: small-molecule microarray, hLULL1 lysate binding, 635 nm fluorescence; higher = more signal;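 further: probe is lysate of COS7 cells overexpressing human LULL1; score merges per-feature 667 nm fluorescence with signal-to-noise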
Torsin-1A-interacting protein 2 (Homo sapiens), sequence (Q8NFQ8 whole entry, looked up): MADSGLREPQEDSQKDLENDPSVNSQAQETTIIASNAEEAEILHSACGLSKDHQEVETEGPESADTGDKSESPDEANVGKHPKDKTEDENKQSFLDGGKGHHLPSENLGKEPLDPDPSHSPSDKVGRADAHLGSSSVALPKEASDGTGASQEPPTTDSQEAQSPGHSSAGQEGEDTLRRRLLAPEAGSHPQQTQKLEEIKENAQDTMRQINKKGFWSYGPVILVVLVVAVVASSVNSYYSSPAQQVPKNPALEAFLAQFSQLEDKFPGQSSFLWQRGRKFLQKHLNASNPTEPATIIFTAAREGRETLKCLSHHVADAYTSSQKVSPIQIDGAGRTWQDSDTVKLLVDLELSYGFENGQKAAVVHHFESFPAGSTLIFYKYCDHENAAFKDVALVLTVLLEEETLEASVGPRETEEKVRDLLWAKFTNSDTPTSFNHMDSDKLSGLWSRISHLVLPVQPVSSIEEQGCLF

[6] = optical density change of DRC41 E. coli – strain DRC41, OD650, 24 h, E. coli filamentation project, primary screen (AID 1093);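 further: MC1000 strain lacking acrAB efflux and sulA so SOS filamentation is blocked; test concentration not given here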; conditions: E. coli DRC41 growth, higher = more signal, called active from +8 up or from −8 down
[7] = probe aLefty2 binding to arrayed compounds – biochemical, biotinylated probe, 635/667 nm fluorescence, primary screen (AID 1094); conditions: small-molecule microarray, higher = more signal;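 further: score merges spot fluorescence near 667 nm with spot signal-to-noise ratio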
[8] = system: Noggin (protein binding on small-molecule microarray); test: small molecules binding Noggin protein – biochemical, 635/667 nm fluorescence, primary screen (AID 1095); conditions: 635 nm fluorescence, higher = more signal;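 further: score merges 667 nm feature fluorescence with signal to noise over triplicate slides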
[9] = biological target: Neurogenic locus notch homolog protein 3 (Homo sapiens) (UniProt Q9UM47); test: small molecules binding NOTCH3 protein – biochemical, 635/667 nm fluorescence, primary screen (AID 1096); conditions: small-molecule microarray, 635 nm fluorescence, higher = more signal
Neurogenic locus notch homolog protein 3 (Homo sapiens), sequence (Q9UM47 whole entry, looked up): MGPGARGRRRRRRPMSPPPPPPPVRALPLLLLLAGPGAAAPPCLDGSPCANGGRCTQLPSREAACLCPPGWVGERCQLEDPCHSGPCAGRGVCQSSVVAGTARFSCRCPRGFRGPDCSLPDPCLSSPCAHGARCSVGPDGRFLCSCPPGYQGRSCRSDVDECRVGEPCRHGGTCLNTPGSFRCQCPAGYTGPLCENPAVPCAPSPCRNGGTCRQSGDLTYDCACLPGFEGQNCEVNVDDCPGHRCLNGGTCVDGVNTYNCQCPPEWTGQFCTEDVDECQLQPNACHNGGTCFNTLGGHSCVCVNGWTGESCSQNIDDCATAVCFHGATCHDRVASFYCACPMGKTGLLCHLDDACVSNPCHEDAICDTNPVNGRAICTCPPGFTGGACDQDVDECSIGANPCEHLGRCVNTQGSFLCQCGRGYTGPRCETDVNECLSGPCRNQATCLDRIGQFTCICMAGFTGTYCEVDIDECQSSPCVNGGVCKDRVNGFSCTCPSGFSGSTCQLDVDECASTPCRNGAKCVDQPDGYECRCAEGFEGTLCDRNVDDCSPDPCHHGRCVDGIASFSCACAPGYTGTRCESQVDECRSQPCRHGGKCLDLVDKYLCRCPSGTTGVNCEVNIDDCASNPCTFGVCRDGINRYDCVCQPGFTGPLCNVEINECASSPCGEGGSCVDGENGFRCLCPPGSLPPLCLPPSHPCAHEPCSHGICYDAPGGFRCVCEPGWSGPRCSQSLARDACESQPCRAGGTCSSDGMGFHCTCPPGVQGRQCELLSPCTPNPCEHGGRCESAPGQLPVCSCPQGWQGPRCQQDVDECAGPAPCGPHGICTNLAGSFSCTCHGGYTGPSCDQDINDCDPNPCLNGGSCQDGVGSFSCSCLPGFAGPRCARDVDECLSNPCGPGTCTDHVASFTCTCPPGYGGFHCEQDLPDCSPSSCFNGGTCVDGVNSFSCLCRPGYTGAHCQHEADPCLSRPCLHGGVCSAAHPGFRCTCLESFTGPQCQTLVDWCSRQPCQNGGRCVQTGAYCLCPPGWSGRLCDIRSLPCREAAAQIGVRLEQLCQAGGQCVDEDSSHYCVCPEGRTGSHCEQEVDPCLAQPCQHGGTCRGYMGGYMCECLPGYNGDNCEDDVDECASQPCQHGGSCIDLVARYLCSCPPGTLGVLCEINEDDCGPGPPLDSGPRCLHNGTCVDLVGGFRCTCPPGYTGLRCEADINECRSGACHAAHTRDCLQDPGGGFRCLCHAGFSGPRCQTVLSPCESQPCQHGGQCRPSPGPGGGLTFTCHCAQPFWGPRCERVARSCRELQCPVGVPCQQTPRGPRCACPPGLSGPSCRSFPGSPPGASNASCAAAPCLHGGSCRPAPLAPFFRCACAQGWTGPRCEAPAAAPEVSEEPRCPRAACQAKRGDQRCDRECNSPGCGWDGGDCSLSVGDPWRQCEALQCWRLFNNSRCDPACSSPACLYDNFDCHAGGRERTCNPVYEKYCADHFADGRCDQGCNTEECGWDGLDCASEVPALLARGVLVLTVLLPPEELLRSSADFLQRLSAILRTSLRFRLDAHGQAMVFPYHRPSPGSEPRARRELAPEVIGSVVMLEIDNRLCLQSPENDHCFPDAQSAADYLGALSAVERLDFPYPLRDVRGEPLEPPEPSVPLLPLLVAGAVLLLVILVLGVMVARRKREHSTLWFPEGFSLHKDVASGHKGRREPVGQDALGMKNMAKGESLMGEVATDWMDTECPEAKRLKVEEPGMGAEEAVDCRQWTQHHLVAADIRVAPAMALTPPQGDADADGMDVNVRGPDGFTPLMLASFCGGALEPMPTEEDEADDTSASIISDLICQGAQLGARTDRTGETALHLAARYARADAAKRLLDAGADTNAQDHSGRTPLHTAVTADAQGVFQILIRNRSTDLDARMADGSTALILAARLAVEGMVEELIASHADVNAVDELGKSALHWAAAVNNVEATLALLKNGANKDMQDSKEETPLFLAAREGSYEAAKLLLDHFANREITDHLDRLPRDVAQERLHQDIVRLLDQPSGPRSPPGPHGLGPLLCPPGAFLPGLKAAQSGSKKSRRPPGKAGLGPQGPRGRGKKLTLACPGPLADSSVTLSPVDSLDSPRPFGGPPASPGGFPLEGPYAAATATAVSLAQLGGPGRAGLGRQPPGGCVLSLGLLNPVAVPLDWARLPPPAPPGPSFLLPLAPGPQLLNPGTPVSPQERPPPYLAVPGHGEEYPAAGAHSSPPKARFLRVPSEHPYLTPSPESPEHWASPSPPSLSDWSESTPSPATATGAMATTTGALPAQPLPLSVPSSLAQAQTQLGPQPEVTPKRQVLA

[10] = probe aEGFR binding to arrayed compounds – biochemical, biotinylated probe, 635/667 nm fluorescence, primary screen (AID 1097); conditions: small-molecule microarray, higher = more signal;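 further: probe is a biotinylated anti-EGFR antibody binding compounds printed on slides; score combines fluorescence near 667 nm and signal to noise of each spot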
[11] = system: Plasmodium falciparum Sir2 (PF13_0152, Sir2A); test: Plasmodium falciparum Sir2A binding compounds – biochemical, small-molecule microarray, 635 nm fluorescence, primary screen (AID 1098); conditions: fluorescence 635 nm, higher = more signal;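 further: score merges spot fluorescence intensity with its signal-to-noise ratio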
[12] = probe aDKK1 binding to arrayed compounds – biochemical, biotinylated probe, 635/667 nm fluorescence, primary screen (AID 1099); conditions: small-molecule microarray, higher = more signal;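 further: score merges 667nm spot fluorescence with signal to noise across triplicate slides; reference of the scale not given here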
[13] = probe aCHRDL2 binding to arrayed compounds – biochemical, biotinylated probe, 635/667 nm fluorescence, primary screen (AID 1100); conditions: small-molecule microarray, higher = more signal
[14] = change in splice reporter luminescence, either direction, cell-based, HEK293, spliceosome inhibition project, primary screen (AID 1101); conditions: HEK293 splicing luciferase reporter, 24 h, higher = more signal, called active from +8 up or from −8 down;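 further: HEK293 cells carrying a splicing-competent luciferase reporter gene; test concentration not given here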
[15] = biological target: Fibroblast growth factor 10 (Homo sapiens) (UniProt O15520); test: compounds binding fibroblast growth factor 10 – biochemical, small-molecule microarray, 635 nm fluorescence, primary screen (AID 1102); conditions: FGF10 binding, fluorescence 635 nm, higher = more signal
Fibroblast growth factor 10 (Homo sapiens), sequence (O15520 whole entry, looked up): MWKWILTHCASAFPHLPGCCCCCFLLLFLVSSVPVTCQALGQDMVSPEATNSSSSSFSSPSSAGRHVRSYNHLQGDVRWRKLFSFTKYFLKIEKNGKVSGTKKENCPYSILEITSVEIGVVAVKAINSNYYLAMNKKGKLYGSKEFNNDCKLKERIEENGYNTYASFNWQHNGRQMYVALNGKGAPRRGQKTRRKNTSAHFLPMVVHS

[16] = system: glycogen synthase kinase-3 (GSK3A per assay name; protocol says GSK3B); test: compounds binding glycogen synthase kinase-3 – biochemical, small-molecule microarray, 635 nm fluorescence, GSK3A, primary screen (AID 1103); conditions: fluorescence 635 nm, higher = more signal; further: the record names both GSK3A and GSK3B
[17] = biological target: Epidermal growth factor receptor (Homo sapiens) (UniProt P00533); test: compounds binding epidermal growth factor receptor – biochemical, small-molecule microarray, 635 nm fluorescence, primary screen (AID 1104); conditions: EGFR binding, higher = more signal;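 further: score merges 667 nm emission intensity with spot signal to noise over triplicate slides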
Epidermal growth factor receptor (Homo sapiens), sequence (P00533 whole entry, looked up): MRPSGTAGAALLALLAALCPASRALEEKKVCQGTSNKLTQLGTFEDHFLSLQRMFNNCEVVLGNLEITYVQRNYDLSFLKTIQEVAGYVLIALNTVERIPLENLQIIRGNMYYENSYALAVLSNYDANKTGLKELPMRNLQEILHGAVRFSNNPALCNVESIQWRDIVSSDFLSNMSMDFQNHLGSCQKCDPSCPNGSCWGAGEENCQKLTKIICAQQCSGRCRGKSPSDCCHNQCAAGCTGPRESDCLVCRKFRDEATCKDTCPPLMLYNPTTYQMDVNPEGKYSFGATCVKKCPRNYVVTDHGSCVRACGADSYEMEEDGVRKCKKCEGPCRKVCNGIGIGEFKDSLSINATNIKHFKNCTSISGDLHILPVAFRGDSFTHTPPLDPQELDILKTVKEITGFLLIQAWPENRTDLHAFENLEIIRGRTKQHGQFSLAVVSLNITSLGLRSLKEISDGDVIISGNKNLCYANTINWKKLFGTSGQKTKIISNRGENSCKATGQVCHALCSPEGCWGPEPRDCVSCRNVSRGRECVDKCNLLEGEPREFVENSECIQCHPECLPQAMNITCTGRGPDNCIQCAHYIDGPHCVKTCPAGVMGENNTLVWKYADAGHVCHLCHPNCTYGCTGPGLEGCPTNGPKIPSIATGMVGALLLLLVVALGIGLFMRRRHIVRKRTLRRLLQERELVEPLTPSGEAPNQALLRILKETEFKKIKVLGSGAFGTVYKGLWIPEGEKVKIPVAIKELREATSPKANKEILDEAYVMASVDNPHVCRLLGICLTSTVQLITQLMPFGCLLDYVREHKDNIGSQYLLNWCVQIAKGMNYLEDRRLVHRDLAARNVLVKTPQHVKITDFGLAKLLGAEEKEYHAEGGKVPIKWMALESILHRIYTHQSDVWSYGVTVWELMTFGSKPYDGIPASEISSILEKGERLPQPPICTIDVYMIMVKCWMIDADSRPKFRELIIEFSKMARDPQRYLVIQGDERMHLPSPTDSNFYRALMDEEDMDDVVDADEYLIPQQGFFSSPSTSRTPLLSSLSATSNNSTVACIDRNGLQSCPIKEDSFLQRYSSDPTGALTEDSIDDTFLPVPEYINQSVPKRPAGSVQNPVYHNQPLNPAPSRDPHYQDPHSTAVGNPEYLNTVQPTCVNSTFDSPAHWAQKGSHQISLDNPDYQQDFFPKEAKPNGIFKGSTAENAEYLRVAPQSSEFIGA

[18] = biological target: Follistatin-related protein 3 (Homo sapiens) (UniProt O95633); test: compounds binding follistatin-related protein 3 – biochemical, small-molecule microarray, 635 nm fluorescence, primary screen (AID 1105); conditions: FSTL3 binding, higher = more signal;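 further: score merges emission near 667 nm and signal to noise per printed spot across three slides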
Follistatin-related protein 3 (Homo sapiens), sequence (O95633 whole entry, looked up): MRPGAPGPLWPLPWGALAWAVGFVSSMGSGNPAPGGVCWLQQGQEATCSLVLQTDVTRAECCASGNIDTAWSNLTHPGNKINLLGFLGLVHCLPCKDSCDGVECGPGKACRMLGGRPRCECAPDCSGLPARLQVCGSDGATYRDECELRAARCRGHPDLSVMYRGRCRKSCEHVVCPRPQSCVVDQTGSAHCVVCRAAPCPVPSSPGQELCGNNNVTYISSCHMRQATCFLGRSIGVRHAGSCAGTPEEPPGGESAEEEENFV

[19] = biological target: Dickkopf-related protein 1 (Homo sapiens) (UniProt O94907); test: small molecules binding DKK1 protein – biochemical, small-molecule microarray, 635 nm fluorescence scan, primary screen (AID 1106); conditions: higher = more signal;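 further: score merges emission near 667 nm with signal to noise over three replicate slides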
Dickkopf-related protein 1 (Homo sapiens), sequence (O94907 whole entry, looked up): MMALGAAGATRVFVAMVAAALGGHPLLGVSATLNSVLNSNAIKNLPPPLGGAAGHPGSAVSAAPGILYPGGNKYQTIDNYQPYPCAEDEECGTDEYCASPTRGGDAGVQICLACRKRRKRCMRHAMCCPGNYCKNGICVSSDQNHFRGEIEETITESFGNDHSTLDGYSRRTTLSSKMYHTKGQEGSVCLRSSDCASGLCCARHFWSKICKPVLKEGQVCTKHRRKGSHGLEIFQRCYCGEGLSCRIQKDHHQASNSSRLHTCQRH

[20] = system: Inhibin beta A chain (activin A); test: small molecules binding activin A – biochemical, small-molecule microarray, 635 nm fluorescence scan, primary screen (AID 1107); conditions: INHBA, higher = more signal;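 further: mouse activin A protein probed at 4.33 µg/mL on printed slides; score merges bound-protein fluorescence near 667 nm with spot signal-to-noise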

| SMILES | composite z-score [1] | z-score [2] | z-score [3] | z-score [4] | composite z-score [5] | z-score [6] | composite z-score [7] | composite z-score [8] | composite z-score [9] | composite z-score [10] | composite z-score [11] | composite z-score [12] | composite z-score [13] | z-score [14] | composite z-score [15] | composite z-score [16] | composite z-score [17] | composite z-score [18] | composite z-score [19] | composite z-score [20] |
| --- | --- | --- | --- | --- | --- | --- | --- | --- | --- | --- | --- | --- | --- | --- | --- | --- | --- | --- | --- | --- |
| C=C(CCCC)C(=O)CC[C@@H](OC(C)=O)c1cccc(OCCO)c1 | 0.468 | -24.3 (active) | -20.6 (active) | -3.92 (inactive) | 0.0116 | -0.139 (inactive) | -0.193 | 1.54 | 0.165 | -0.192 | 1.12 | -0.278 | -0.654 | 0.726 (inactive) | 0.195 | -0.249 | -0.161 | 0.158 | 0.329 | 0.474 |
| CCCCCCc1nc(CCCc2cc3c(c(CCCCCC)n2)[Si](C(C)C)(C(C)C)O[C@H]3c2ccccc2)cc2c1[Si](C(C)C)(C(C)C)O[C@H]2c1ccccc1 | 0.0913 | -0.449 (inactive) | -0.643 (inactive) | -0.146 (inactive) | -0.769 | -1.43 (inactive) | -0.233 | 0.522 | 0.279 | -0.11 | -0.509 | -0.259 | -0.21 | -1.11 (inactive) | 0.0736 | -0.401 | 0.123 | 0.0624 | 0.476 | 0.656 |
| CO[C@H]1COC(=O)[C@H](C)NC(=O)[C@@H](C)COC(=O)CC=C[C@@H]1C | 0.748 | -0.156 (inactive) | 0.473 (inactive) | -0.564 (inactive) | -0.498 | 0.2 (inactive) | -0.103 | 0.3 | 0.674 | -0.02 | 1.38 | -0.369 | -0.786 | -0.794 (inactive) | 0.63 | 0.857 | 0.767 | 0.0078 | 0.829 | -0.249 |
| N#Cc1ccc(NN2C(C(O)c3cc(C(F)(F)F)cc(C(F)(F)F)c3)C=CC3C(=O)N(c4ccccc4)C(=O)C32)cc1 (stereo not given) | 1.34 | 0.628 (inactive) | 0.817 (inactive) | 4.19 (inactive) | 3.45 | -1.55 (inactive) | 0.135 | 0.0695 | 1.05 | 0.0731 | 0.666 | 0.175 | 1.04 | 0.628 (inactive) | 1.03 | 1.28 | 0.292 | 1.02 | -0.62 | 0.733 |
| COc1ccc(O[C@H]2C=C[C@@H](c3ccccc3)O[C@@H]2COC(=O)CCC(C)=NO[C@H](C)c2cn([C@@H]3COC[C@H]3O)nn2)cc1 | 1.53 | -0.88 (inactive) | -0.757 (inactive) | -0.56 (inactive) | 0.146 | 0.508 (inactive) | -0.181 | 0.525 | 0.942 | -0.148 | 0.716 | -0.226 | -0.791 | -1.25 (inactive) | 0.39 | 0.387 | 0.562 | 0.706 | 0.583 | -0.298 |
| CO[C@@H]1COC(=O)CC=C[C@@H](C)COC(=O)[C@H](COCc2ccccc2)NC(=O)CC=C[C@H]1C | 0.943 | 0.847 (inactive) | -0.584 (inactive) | 0.736 (inactive) | -0.914 | 0.154 (inactive) | -0.183 | 1.71 | -0.551 | -0.0899 | 1.49 | -0.526 | -1.31 | -0.912 (inactive) | 0.285 | 0.19 | 0.912 | 1.23 | 1.64 | 1.63 |
| CC(CCC(=O)OC[C@H]1O[C@H](C#Cc2ccccc2)C=C[C@@H]1Oc1ccc(C)cc1)=NOC[C@@H](O)COCc1ccco1 | -0.25 | 0.594 (inactive) | 0.134 (inactive) | 0.108 (inactive) | -0.486 | 0.147 (inactive) | -0.356 | -3.08 | -1.76 | -0.428 | 1.33 | -0.627 | -0.044 | -0.0928 (inactive) | -3.07 | -1.25 | -3.58 | -3.18 | -2.09 | -2.69 |
| CC(C)[Si]1(C(C)C)O[C@@H](c2ccccc2)c2cc(C3CC3)nc(-c3ccccc3)c21 | 0.0587 | -0.443 (inactive) | -5.5 (inactive) | -0.215 (inactive) | -0.332 | -0.867 (inactive) | -0.34 | -0.207 | 0.492 | -0.0304 | -0.792 | -0.276 | -0.0652 | -0.613 (inactive) | -0.0733 | -0.248 | -0.337 | -0.349 | -0.568 | -1.07 |
| COC(=O)[C@@H]1CC[C@H](C)[C@@H](c2ccc(C)cc2)N1C(=O)c1ccc(C=NOC[C@@H](O)COCc2ccco2)cc1 | -2.07 | -1.45 (inactive) | 0.165 (inactive) | -0.71 (inactive) | -1.69 | 1.47 (inactive) | 0.0179 | -1.01 | -3.12 | -0.0868 | -0.525 | -0.456 | 0.675 | -0.0402 (inactive) | -1.43 | -1.79 | -1.3 | -2.16 | -0.5 | 1.87 |
| COCCOC(=O)N1C(=O)[C@@]2(c3cc(C#Cc4ccc(OC)cc4)ccc31)[C@H](c1ccc(O)cc1)N1[C@H](c3ccccc3)[C@H](c3ccccc3)OC(=O)[C@H]1[C@@H]2C(N)=O | 1.55 | 0.0655 (inactive) | -0.118 (inactive) | -0.0092 (inactive) | 2.93 | 0.04 (inactive) | -0.145 | 0.977 | 1.1 | 0.0026 | 1.49 | -0.0422 | -0.21 | -1.95 (inactive) | 1.1 | 1.25 | 0.655 | 1.4 | 0.56 | 0.213 |
